Bioassay records from PubChem BioAssay.
TTR transcr act: activators of transthyretin transcription | 92,000 compounds, 1.3% hits | activation, % at 16.7 µM | SH-SY5Y TTR promoter Gaussia luciferase, luminescence; 100% = recombinant luciferase protein wells | AID 1117267;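 active means activation above the mean of all tested compounds plus 3 SD, cut at about 9.5% in these data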;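 further: cells exposed to compounds for one day before reading; 0% = median of all test compound wells on the plate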
TTR inh HuH7: decreases TTR transcription in HuH7 cells in activator counter-screen; 1,100 compounds, 4% hits; shares compounds with TTR transcr act; inhibition, % at 16.7 µM; HuH7 TTR promoter-Gaussia luciferase reporter, luminescence;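 active means average inhibition above the solvent-only control wells' mean plus 3 SD, cut at about 15% in these data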;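 further: 0% = cells with DMSO only and 100% = cells with inhibitor control FD; inhibitors lower well luminescence so higher value means more inhibition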
TTR act confirm: human TTR transcription activation, confirmation | SHSY5Y TTR promoter Gaussia luciferase, luminescence; 100% = purified Lucia enzyme wells, no cells | 1,100 tested, under 10 active | shares compounds with TTR transcr act | activation, % at 16.7 µM;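 active means mean activation above a set limit taken from the earlier primary screen, cut at about 11% in these data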;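 further: 0% = DMSO-treated cells and 100% = recombinant Lucia luciferase without cells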
* hit, by the source's call. The entries come from a sample that favours hits as a whole.

O=C(CNC(=O)c1ccco1)OCc1ccccc1Cl was read as TTR transcr act 11*, TTR inh HuH7 -10 and TTR act confirm 0.
O=C(OCc1cn(Cc2cccc(Cl)c2)nn1)N1CCCC1 was read as TTR transcr act 1.
Screening CCCCC1CCC(c2nc(-c3cccnc3)no2)CC1 (centres undefined) returned TTR transcr act 13*, TTR inh HuH7 1 and TTR act confirm 0.
`O=C(Nc1ccc2c(c1)OCO2)NC1CCCCN(Cc2cccc(Cl)c2)C1=O` (centres undefined) gave TTR transcr act 1.
`CCCS(=O)(=O)N1CCN=C1SCc1cccnc1` gave TTR transcr act 15*, TTR inh HuH7 -7 and TTR act confirm 1.
Screening COc1ccc(C(=O)NCc2nnc(SCC(=O)Nc3ccc4c(c3)OCO4)o2)cc1 returned TTR transcr act 3.
For Cc1ccccc1C(=O)c1ccccc1C(=O)c1ccccc1 the results were TTR transcr act 6.
`COc1ccc(CN2C(=O)CCCC2(C)c2nnnn2-c2c(C)cccc2C)cc1OC` (centres undefined) gave TTR transcr act 1.
Screening O=C(CN1C(=O)CCSc2ccc(S(=O)(=O)N3CCCC3)cc21)NCc1ccccc1Cl returned TTR transcr act 3.
Screening COc1ccc2[nH]c3c(c2c1)CCN[C@]31C(=O)N(c2ccccc2)c2ccccc21 returned TTR transcr act 1.
CC(CNCCCn1cnc2c(OCc3ccccc3)ncnc21)c1ccccc1 (centres undefined) was read as TTR transcr act 0.
Screening CCC(C)NCCCCOc1cc(C)cc(C(C)C)c1 (centres undefined) returned TTR transcr act -2.
For CCCCc1ccc(NC(=S)N2CCN(C)CC2)cc1 the results were TTR transcr act 7.
O=C(OCc1ccccc1)[C@H](Cc1ccccc1)NC(=O)[C@@H]1CC=C[C@@H]2CCN(Cc3ccccc3)C(=O)[C@@H]21 was read as TTR transcr act 0.
CCS(=O)(=O)C(=C1Nc2ccccc2N1)S(=O)(=O)CC was read as TTR transcr act 21*, TTR inh HuH7 -13 and TTR act confirm 2.
CCC(C)[C@H](NC(=O)[C@@H]1CSC2c3ccccc3C(=O)N21)C(=O)NC1CCCC1 (some centres undefined) was read as TTR transcr act -1.
For Cc1cc(C)cc(-c2c(C(=O)c3ccccc3)[nH]c(N)c2C(=O)NCCc2c[nH]c3ccccc23)c1 the results were TTR transcr act 2.
For CCOC(=O)c1c(-c2ccccc2)csc1NC(=O)C(C)NCCCN1CCOCC1 (centres undefined) the results were TTR transcr act 13*, TTR inh HuH7 -27 and TTR act confirm 0.
O=C(Nc1ccc2oc(-c3ccncc3)nc2c1)c1ccc(Br)o1 was read as TTR transcr act 10*, TTR inh HuH7 -10 and TTR act confirm -1.
For O=C(Nc1ccccc1Oc1ccccc1)NC1CCCCN(Cc2ccc(Cl)cc2)C1=O (centres undefined) the results were TTR transcr act 2.
`COc1ccc(-c2[nH]c(-c3ccc(SC)cc3)nc2SCC(=O)Nc2nccs2)cc1` gave TTR transcr act -1.
Screening C[C@@H](O)CNC(=O)c1[nH]cnc1C(=O)N[C@H](C)c1ccccc1 returned TTR transcr act -1.
For CC(C)C[C@@H](COc1ccccc1)N1CCN(C)CCC1=O the results were TTR transcr act 3.
`COc1cccc(C(=O)NOCc2ccccc2)c1OC` gave TTR transcr act 1.
For CCOC(=O)Cc1csc(SCC(=O)N2CCN(c3ccc(OC)cc3)CC2)n1 the results were TTR transcr act 0.
For O=C(Cc1ccccc1)NCC(=O)OCC(=O)c1ccc(Cl)c([N+](=O)[O-])c1 the results were TTR transcr act 46*, TTR inh HuH7 -2 and TTR act confirm -1.
Screening COc1ccc(N2CCN(CCCNC(=O)Cn3c(=O)c4cccn4c4cccnc43)CC2)c(OC)c1 returned TTR transcr act -1.
Screening O=C1CCC(=O)N1c1ccccc1 returned TTR transcr act 1.
For COc1ccccc1NC(=O)c1c(O)c2ccccc2[nH]c1=O the results were TTR transcr act 0.
CC(=O)c1c(C(C)=O)c(C)n(-c2cccc3cccnc23)c1C was read as TTR transcr act -2.
For COC(=O)CC1C(=O)NCCN1C(=S)Nc1cccc(C)c1 (centres undefined) the results were TTR transcr act 2.
For CC(=O)Nc1sc2c(c1-c1nc3ccccc3s1)CCCNC2 the results were TTR transcr act 7.
CCOC(=O)N1CCN(C(=O)Cn2nc(C)c3sc4ccccc4c3c2=O)CC1 was read as TTR transcr act -2.
